Experimental data published in PubChem BioAssay AID1259343 (VanderVen Lab, College of Veterinary Medicine, Cornell …, 2017).
Screen size: about 6,200 compounds; about 2,900 (47%) were called active. So high a share suggests a set chosen from earlier hits. Some of the results follow. Values without a mark were called inactive. Cut-off read from the data, not from the text of the source: active = inhibition above about 50%; inactive = the rest.

Assay: Mycobacterium tuberculosis growth inhibition, primary screen (AID 1259343)
Settings: inhibition: at 10 µM, active compounds read high; outcome: 10 uM

Question: Which inhibition does the source give for CNS(=O)(=O)c1ccc2c(c1)CCN2C(=O)c1ccc(F)cc1F here?
Answer: The inhibition was 32%.

Question: For COc1ccc2c([N+](=O)[O-])c(-n3nnc4ccccc43)[nH]c2c1, which inhibition is on record?
Answer: Its inhibition is -24.2%.

Question: For CC(C)c1ccc(Oc2ccc3nnnn3n2)cc1, which inhibition is on record?
Answer: The inhibition was 55.6% (active).

Question: For CC(C)Cc1nnc(C(C)Sc2nc3ncc(Cl)cc3[nH]2)o1 (stereo not given), which inhibition is on record?
Answer: The inhibition was -8.41%.

Question: For CCOC(=O)N1CCN(S(=O)(=O)CCCOc2ccc3c(c2)OCO3)CC1, which inhibition is on record?
Answer: Its inhibition is 32.5%.

Question: Which inhibition does the source give for COc1ccc(-c2cnoc2-c2ccc(OC)cc2O)cc1 here?
Answer: The inhibition was -32.9%.

Question: With CCCOC(=O)c1cc(Br)ccc1NC(=O)c1ccc(C)nc1 as the compound, how does the inhibition read?
Answer: Its inhibition is 8.93%.

Question: For CC(C)CSc1nnc(Nc2ccc(C(C)C)cc2)s1, which inhibition is on record?
Answer: Its inhibition is 92.2% (active).

Question: For O=C(NS(=O)(=O)CCc1ccccc1)c1cccs1, which inhibition is on record?
Answer: Its inhibition is 57% (active).

Question: With Cc1c(C(=O)NCc2ccc(Cl)c(Cl)c2)sc(=O)n1CCc1ccccc1 as the compound, how does the inhibition read?
Answer: Its inhibition is 35.6%.

Question: With Cc1sc2nc(CSc3ccc(Br)cc3)nc(-n3ccnc3)c2c1C as the compound, how does the inhibition read?
Answer: The inhibition was -19.2%.

Question: With COC(=O)c1ccc(CSc2n[nH]c(=S)s2)o1 as the compound, how does the inhibition read?
Answer: Its inhibition is “inactive”.

Question: Which inhibition does the source give for COC(=O)c1cccc(OC(=O)c2cc3c(s2)CCCC3)c1 here?
Answer: The inhibition was 22%.

Question: Which inhibition does the source give for Clc1ccccc1-c1nnc(-c2ccc3c(c2)OCO3)o1 here?
Answer: The inhibition was 72.5% (active).

Question: Which inhibition does the source give for COc1cc(C(=O)NCC(=O)Nc2nc3c(ccc4ccccc43)s2)cc(OC)c1OC here?
Answer: Its inhibition is 88.5% (active).

Question: With NC1=NC(=O)C(CC(=O)Nc2ccc(SC(F)(F)C(F)(F)C(F)(F)F)cc2)S1 (stereo not given) as the compound, how does the inhibition read?
Answer: Its inhibition is 35.5%.

Question: With CCc1nc2ccc(C(=O)NCCOc3ccc(OC)cc3)cn2c1N(C=O)Cc1ccc(OC)cc1 as the compound, how does the inhibition read?
Answer: The inhibition was 47%.

Question: With Cc1cc(C2=NNC(=NCc3ccco3)SC2)c(C)n1Cc1ccco1 as the compound, how does the inhibition read?
Answer: The inhibition was -40.5%.

Question: Which inhibition does the source give for O=C(/C=C/c1ccc(-c2cccc([N+](=O)[O-])c2)o1)N1CCCCC1 here?
Answer: Its inhibition is 80.3% (active).

Question: Which inhibition does the source give for CCCCc1ccc(NC(=O)COC(=O)C23CCC(=O)N2CCS3)cc1 (stereo not given) here?
Answer: The inhibition was 95.3% (active).

Question: With COc1c(N2CCNC(C)C2)c(F)cc2c(=O)c(C(=O)O)cn(C3CC3)c12 (stereo not given) as the compound, how does the inhibition read?
Answer: Its inhibition is 98% (active).

Question: For c1ccc2c(c1)oc1c(N3CCCCCC3)ncnc12, which inhibition is on record?
Answer: Its inhibition is -12.7%.

Question: Which inhibition does the source give for O=S1(=O)C(c2ccccc2)=CC1c1ccccc1 (stereo not given) here?
Answer: Its inhibition is 49.3%.

Question: With COC(=O)c1ccc(-c2noc(CN3CCCN(C(=O)c4ccco4)CC3)n2)cc1 as the compound, how does the inhibition read?
Answer: Its inhibition is 84.3% (active).

Question: Which inhibition does the source give for CCc1ccc(-c2noc(CSc3nnc(-c4ccc5c(c4)OCO5)o3)n2)cc1 here?
Answer: The inhibition was -23.7%.

Question: With Oc1ccc(N=Nc2nn[nH]n2)c(O)c1 as the compound, how does the inhibition read?
Answer: The inhibition was 61.7% (active).

Question: With Cc1ccc(-c2noc(CN3CCCc4ccccc43)n2)cc1 as the compound, how does the inhibition read?
Answer: The inhibition was 101% (active).

Question: With C#CCN(C)C(=O)c1ccc(-c2cccc(C(F)(F)F)c2)s1 as the compound, how does the inhibition read?
Answer: The inhibition was 23.8%.

Question: For Cc1cc(C)c2nc(N3CCNCC3)sc2c1, which inhibition is on record?
Answer: The inhibition was 97.1% (active).

Question: For Oc1ccc(F)cc1C1=NNC(c2ccc(Cl)cc2)C1 (stereo not given), which inhibition is on record?
Answer: Its inhibition is 60.6% (active).

Question: With COc1cccc(C(C)N(C)Cc2nc(COc3ccccc3)no2)c1 (stereo not given) as the compound, how does the inhibition read?
Answer: Its inhibition is 71.8% (active).

Question: Which inhibition does the source give for Cc1cc(-c2nc3cccnc3s2)ccc1NS(=O)(=O)c1ccc(F)cc1F here?
Answer: The inhibition was 74.7% (active).

Question: With Cc1ccc(-c2nc3c(NCc4cccc(N(C)C)c4)nccc3[nH]2)cc1 as the compound, how does the inhibition read?
Answer: Its inhibition is 65.2% (active).

Question: For O=C(O)c1cc2cc(Cl)sc2s1, which inhibition is on record?
Answer: Its inhibition is 37%.

Question: Which inhibition does the source give for Cc1ccc(OCC2CCCN(Cc3ccc(C#CCO)s3)C2)cc1 (stereo not given) here?
Answer: Its inhibition is 82.9% (active).

Question: With COc1cccc(-c2ccccc2NC(=O)C2CCN(CCC(C)c3ccc(C)o3)CC2)c1 (stereo not given) as the compound, how does the inhibition read?
Answer: Its inhibition is 80.1% (active).

Question: Which inhibition does the source give for CC(C)Cc1nc(CS(=O)(=O)C/C=C/c2ccccc2)no1 here?
Answer: Its inhibition is 43.6%.

Question: For O=C(c1ccccc1)C1CCCN(Cc2nc(COc3ccccc3)no2)C1 (stereo not given), which inhibition is on record?
Answer: Its inhibition is “inactive”.

Question: With CC(=O)NC(c1ccccc1)(c1ccccc1)C(F)(F)F as the compound, how does the inhibition read?
Answer: The inhibition was 7.55%.

Question: Which inhibition does the source give for CC(=O)NCc1ccc(-c2nc(CCc3ccccc3)sc2C)s1 here?
Answer: Its inhibition is 28%.

Question: With Cn1cccc1C(=O)OCc1nc2scc(-c3ccccc3)c2c(=O)[nH]1 as the compound, how does the inhibition read?
Answer: The inhibition was 37.5%.

Question: For CCCc1nc(CN(C)c2nc(C)nc3sccc23)no1, which inhibition is on record?
Answer: The inhibition was 14.1%.

Question: For CNS(=O)(=O)c1cc(NC(=O)CNC(=O)C2CCCCC2)ccc1C, which inhibition is on record?
Answer: The inhibition was 8.53%.

Question: For N#Cc1ccc(S(=O)(=O)N2CCC(Cc3ccc(C(F)(F)F)cc3)CC2)cc1, which inhibition is on record?
Answer: Its inhibition is 71.7% (active).

Question: For CCc1cnc(N2CC[C@@H](c3ccc4ccccc4c3)[C@H](O)C2)nc1, which inhibition is on record?
Answer: Its inhibition is 86.1% (active).

Question: With CN1CCN(S(=O)(=O)c2ccc(SCCOc3ccccc3Cl)nc2)CC1 as the compound, how does the inhibition read?
Answer: The inhibition was 90% (active).

Question: For O=C(O)c1cc(-c2ccccc2F)nc2cc(-c3ccccc3)nn12, which inhibition is on record?
Answer: The inhibition was 71.8% (active).

Question: Which inhibition does the source give for COc1cccc(Nc2nc(C(N)Cc3ccc(F)cc3)cs2)n1 (stereo not given) here?
Answer: Its inhibition is 86.6% (active).

Question: Which inhibition does the source give for Cc1ccc(-c2csc(SCC(=O)NC(C)(C#N)C3CC3)n2)cc1 (stereo not given) here?
Answer: Its inhibition is 0.22%.

Question: With O=C(Nc1ccc(-n2cccn2)cc1)C1CCN(Cc2ccccn2)CC1 as the compound, how does the inhibition read?
Answer: Its inhibition is 90.4% (active).

Question: Which inhibition does the source give for CC(C)CCOc1ncnc2c1sc1nc3c(cc12)COC(C)(C)C3 here?
Answer: The inhibition was 63.6% (active).

Question: Which inhibition does the source give for O=C1NC(=S)SC1=Cc1ccccc1OCc1ccccc1 here?
Answer: The inhibition was 102% (active).

Question: With O=C1COc2ccc(C(=O)C=Cc3ccc4ccccc4c3)cc2N1 as the compound, how does the inhibition read?
Answer: Its inhibition is 62.3% (active).

Question: With COc1cccc(C(=O)Nc2cc(C3CC3)nn2-c2nc(C)cc(=O)[nH]2)c1OC as the compound, how does the inhibition read?
Answer: The inhibition was 99.8% (active).

Question: For Cc1ccc(N2CCN(C(=O)C34CC5CC(CC(C5)C3)C4)CC2)cc1Cl, which inhibition is on record?
Answer: The inhibition was 10.8%.

Question: With COc1cc(-c2cccc(O)c2)ncn1 as the compound, how does the inhibition read?
Answer: Its inhibition is 93.2% (active).

Question: Which inhibition does the source give for O=C(c1ccc(C(F)(F)F)c(F)c1)N1CCC(Cc2ccc(-n3cccc3)cc2)CC1 here?
Answer: Its inhibition is 63.9% (active).

Question: Which inhibition does the source give for OCC#CCSc1ncnn1-c1ccccc1 here?
Answer: The inhibition was -60.2%.

Question: Which inhibition does the source give for Cc1ccc(/C=C/c2nc3scc(CC(C)C)c3c(=O)[nH]2)s1 here?
Answer: Its inhibition is -12.6%.

Question: For Cc1nc2sc(C)c(C)n2c(=O)c1NC(=O)c1ccc(-c2ccccc2)cc1, which inhibition is on record?
Answer: The inhibition was 34.6%.

Question: Which inhibition does the source give for Clc1ccc(C2CC(c3ccc(Cl)cc3)n3ncnc3N2)cc1 (stereo not given) here?
Answer: Its inhibition is -10.5%.

Question: With C=C(C)CN(CC)c1nc(N)c(C#N)c(C(C#N)Cc2ccc(C)cc2)c1C#N (stereo not given) as the compound, how does the inhibition read?
Answer: Its inhibition is 21.1%.

Question: Which inhibition does the source give for O=C(Cc1ccccc1O)N1CCc2cc(Br)ccc21 here?
Answer: The inhibition was 23.1%.

Question: With O=C(NS(=O)(=O)c1ccc(Cl)cc1F)c1cccc2cn[nH]c12 as the compound, how does the inhibition read?
Answer: Its inhibition is 22.9%.

Question: For Cc1ccc(C)c(-c2cc(C(=O)NCCC(=O)NCc3ccc(F)cc3)no2)c1, which inhibition is on record?
Answer: Its inhibition is 71.3% (active).
